Bioassay records as filed in PubChem BioAssay.
An excerpt weighted towards active compounds, which were near 1.8% of everything screened.
PME-1 primary = PME-1 (human) inhibition; 320,000 tested, 0.53% active; inhibition, % at 5.9 µM; AID 2130; recombinant PME-1, FP-Rh probe fluorescence polarization; Q9Y570;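 active = inhibition above the campaign mean of all compounds plus 3 SD, cut at about 26% in these data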;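 also: competitive labeling of PME-1 active site by serine hydrolase directed probe; 0% = PME-1 with DMSO and 100% = wells lacking PME-1 enzyme; inhibitors block probe labeling so polarization falls and inhibition rises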
GSTO1 counter = GSTO1 inhibition, counter-screen for RBBP9 inhibitors; 300,000 tested, 1.1% active; P78417; inhibition, % at 5.96 µM; recombinant GSTO1, activity-based probe fluorescence polarization;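 active = inhibition above the campaign mean inhibition plus 3 SD, cut at about 35% in these data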;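 also: 0% = GSTO1-1 with DMSO and 100% = wells lacking GSTO1-1 enzyme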
Target sequence (P78417 whole entry, looked up): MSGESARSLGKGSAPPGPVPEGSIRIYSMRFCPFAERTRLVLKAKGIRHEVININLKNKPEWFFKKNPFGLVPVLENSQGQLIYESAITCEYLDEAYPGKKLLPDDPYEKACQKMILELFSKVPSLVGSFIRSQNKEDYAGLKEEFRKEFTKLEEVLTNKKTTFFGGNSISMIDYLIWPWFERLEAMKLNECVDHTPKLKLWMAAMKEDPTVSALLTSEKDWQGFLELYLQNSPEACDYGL
Fam108B inh = counter-screen for RBBP9 inhibitors: inhibitors of mouse Fam108B. recombinant Fam108B, FP-Rh probe fluorescence polarization. inhibition, % at 9.51 µM. 300,000 tested, 0.33% active. AID 1947;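 active = inhibition above the screen mean inhibition plus 3 SD, computed separately per campaign, cut at about 18% in these data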;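 also: inhibitors lower polarization as less probe binds the enzyme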
LYPLA1 counter = blocks human lysophospholipase 1, a PME1 counter-screen; recombinant LYPLA1, FP-Rh probe fluorescence polarization; AID 2174; O75608; 320,000 tested, 0.16% active; inhibition, % at 5.9 µM;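 active = inhibition above the mean of all tested compounds plus 3 SD, set per campaign, cut at about 14% in these data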;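 also: inhibitors block serine hydrolase probe labeling of LYPLA1 so polarization falls; 0% = enzyme with DMSO and 100% = wells lacking LYPLA1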
Target sequence (O75608 whole entry, looked up): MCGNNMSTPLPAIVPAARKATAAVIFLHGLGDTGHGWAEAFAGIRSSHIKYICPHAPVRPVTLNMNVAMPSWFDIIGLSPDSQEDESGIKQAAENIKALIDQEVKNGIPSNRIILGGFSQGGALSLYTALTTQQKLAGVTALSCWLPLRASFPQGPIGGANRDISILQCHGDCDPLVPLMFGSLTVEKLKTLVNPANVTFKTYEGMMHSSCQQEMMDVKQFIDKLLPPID
PAD4 FP inh = blocks human protein arginine deiminase 4 | Q9UM07 | recombinant PAD4, RCA probe fluorescence polarization | inhibition, % at 6.36 µM | 330,000 tested, 0.41% active | AID 485272;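 active = percent inhibition above a cutoff equal to the mean of all tested compounds plus 3 SD, cut at about 15% in these data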;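 also: 0% = PAD4 with RCA probe and DMSO and 100% = probe without PAD4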
LYPLA2 inh = blocks human lysophospholipase 2, a PME1 counter-screen | 320,000 tested, 0.38% active | inhibition, % at 5.9 µM | O95372 | AID 2177 | recombinant LYPLA2, FP-Rh probe fluorescence polarization;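 active = inhibition above the screen-wide mean plus 3 SD, limit set per campaign, cut at about 26% in these data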;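 also: 0% = LYPLA2 with DMSO and 100% = wells lacking LYPLA2 enzyme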
LYPLA2 confirm = LYPLA2 (human) inhibition, confirmation counter-screen | recombinant LYPLA2, FP-Rh probe fluorescence polarization | shares compounds with LYPLA2 inh | inhibition, % at 5.9 µM | 1,100 tested, 72% active;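 active = mean inhibition across replicates above the hit cutoff set in the primary screen, cut at about 26% in these data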;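 also: blocked labeling of the enzyme by serine hydrolase FP-Rh probe lowers polarization; 0% = enzyme with DMSO and 100% = wells lacking LYPLA2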
LYPLA2 gel ABPP = LYPLA2 (human) inhibition, late stage results. shares compounds with LYPLA2 inh. rhLYPLA2 in mouse brain proteome, gel ABPP FP-Rh. inhibition, % at 20 µM. 150 tested, 30% active;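 active = inhibition of LYPLA2 enzyme probe labeling above about 50%, limit read from the data; inactive = inhibition below that limit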;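 also: loss of FP-Rh probe labeling of the LYPLA2 gel band measured as band density; 0% = DMSO only control band and 100% = blank gel background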
Active calls of the source: *; . = no result given.

SMILES	PME-1 primary	GSTO1 counter	Fam108B inh	LYPLA1 counter	PAD4 FP inh	LYPLA2 inh	LYPLA2 confirm	others
COc1ccc(CNC(=O)c2ccc(N3CCC4(CC3)CC(c3ccc(Cl)cc3)=NO4)c(N)c2)cc1	1.9	-3.0	-1.6	1.4	0.8	40.1*	40.8*
Cc1nc2ccccc2nc1OCC(=O)Nc1ccc2ccccc2c1	-8.8	2.8	3.1	0.0	-5.3	32.5*	11.6
CC1CN(C(=O)CCC(=O)N2CCN(c3cccc(C(F)(F)F)c3)CC2)c2ccccc2O1 (centres undefined)	5.9	-2.7	4.3	12.4	0.9	59.3*	59.1*	LYPLA2 gel ABPP=44.0
COc1cc(C(=O)Nc2ccc(N3CCN(C(=O)c4ccc(C)cc4)CC3)cc2)cc(OC)c1OC	2.5	-3.1	-1.3	7.9	-8.2	37.9*	50.0*	LYPLA2 gel ABPP=35.0
O=C(NCCc1ccccc1)C1(S(=O)(=O)c2ccc(Cl)cc2)CC1	2.0	-2.0	-2.1	-2.8	1.8	3.7	.
COc1cc(Cl)c(S(=O)(=O)NCc2cccnc2)cc1Cl	-1.5	1.6	4.4	-0.4	-3.9	2.5	.
O=C(OCc1ccc([N+](=O)[O-])cc1)c1cc(S(=O)(=O)N2CCCCC2)ccc1N1CCOCC1	-0.9	-10.0	0.1	2.4	1.5	27.5*	32.8*
Cc1ccc(NC(=O)CCC(=O)OCC(=O)c2ccc(Oc3ccc([N+](=O)[O-])cc3)cc2)cc1C	4.2	-4.1	2.9	1.7	-5.1	35.9*	19.0
CC(CC(=O)N1CCc2ccccc21)S(=O)(=O)c1ccc2c(c1)NC(=O)CO2 (centres undefined)	3.8	4.6	-1.8	2.7	-4.6	-5.0	.
CCn1ncc([N+](=O)[O-])c1C(=O)NC1CCCCC1	-3.2	1.5	4.1	-0.3	-4.6	-0.1	.
CC1=CC(C)(C)N2C(=O)C3(SCC(=O)N3c3ccc(O)cc3)c3cc(C)cc1c32 (centres undefined)	0.4	-6.8	4.2	-0.8	-6.0	-2.5	.
COc1ccc(S(=O)(=O)CCC(=O)N2CCN(c3ccc([N+](=O)[O-])cc3)CC2)cc1	3.3	4.2	-0.9	9.5	-1.8	54.9*	58.4*	LYPLA2 gel ABPP=25.0
CCN(CC)S(=O)(=O)c1ccc(N2CCOCC2)c(NC(=O)c2cc(=O)[nH]c3ccccc23)c1	-5.0	-4.9	-2.3	-1.1	-5.4	35.8*	43.0*
O=C(Nc1ccccc1C(=O)O)c1cc(S(=O)(=O)N2CCCCCC2)ccc1Cl	6.5	-8.8	0.2	-3.7	-3.4	34.8*	6.2
COc1ccc(N2CCN(c3ncnc4c3nnn4Cc3ccccc3Cl)CC2)cc1	-7.0	3.4	2.1	8.4	1.7	35.2*	39.8*
COc1ccc(N2CCN(C(=O)CSc3nc4[nH]ncc4c(=O)n3-c3cccc4ccccc34)CC2)cc1	0.9	12.9	3.7	2.2	-0.7	33.9*	29.6*
COc1cccc(NC(=O)CN2C(=O)COc3ccc(Cl)cc32)c1	1.3	-1.4	2.1	2.3	-3.5	45.1*	46.5*
COc1ccc(N2CCN(C(=O)c3ccc(NS(=O)(=O)c4ccccc4)cc3)CC2)cc1	2.0	-16.6	0.6	1.8	-4.2	37.4*	33.7*
Cc1ccc(C(C)NC(=O)c2cccs2)cc1 (centres undefined)	1.7	-2.2	2.5	-0.1	4.2	2.1	.
COc1cccc(NC(=O)CN2C(=O)COc3ccc(S(=O)(=O)N4CCCCCC4)cc32)c1	-7.7	4.3	0.2	1.3	-1.1	34.9*	38.2*
CC1CCN(c2ccc3c(c2)S(=O)(=O)c2cccc(C(=O)NC4CCCCC4)c2C3=O)CC1	-6.7	.	.	-0.6	-3.6	1.6	.
Cc1cc2c(NC(=O)Nc3ccc(F)cc3)cccc2nn1	0.9	-1.0	-4.4	-8.7	-7.8	44.1*	54.0*	LYPLA2 gel ABPP=43.0
O=C(COc1cccc(NC(=O)c2cccc([N+](=O)[O-])c2)c1)c1ccc(F)cc1	10.0	-20.7	13.8	2.8	0.8	9.1	.
Cc1ccc(S(=O)(=O)CCC(=O)N2CCN(c3ccc([N+](=O)[O-])cc3)CC2)cc1	5.8	2.0	-2.1	9.0	-1.7	39.4*	34.8*
O=C(CNC(=O)c1ccc(S(=O)(=O)N2CCCC2)cc1)N/N=C/c1c(Cl)cccc1Cl	0.1	5.5	-5.3	-1.9	-3.6	26.1*	21.7
